sEH activator – soluble epoxide hydrolase activators, primary screen, biochemical, human sEH | purified human sEH enzymatic activity, activator screen | activation, % at 2 µM | AID 717, 2007 | actives 0.04% (n = 91,000); in the data active = activation above about 37%
sEH inh – soluble epoxide hydrolase inhibitors, primary screen, biochemical, human sEH; Bifunctional epoxide hydrolase 2 (Homo sapiens), P34913; recombinant human sEH enzymatic activity assay; inhibition, % at 2 µM; actives 0.34% (n = 91,000); in the data active = inhibition above about 80%
CYP2C9 act – human CYP2C9 activators, primary screen, biochemical, luminescence; actives 1.4% (n = 96,000); Cytochrome P450 2C9 (Homo sapiens), P11712; activation factor at 5 µM; recombinant CYP2C9, luciferin-H conversion; hits give high values; factor 1 = untreated enzyme, 0 = blocked; AID 1024, 2008;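 active = activation factor of 2 or more for CYP2C9 at a 5 µM dose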;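 also: 0 = sulfaphenazole-blocked wells and 1 = vehicle-only wells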
CYP2C9 inhib – blockers of cytochrome P450 2C9 activity – biochemical, luminescence, ADME assay, primary screen; CYP2C9 Supersomes, luciferin-H conversion; inhibition, % at 5 µM; actives 20% (n = 96,000); AID 777, 2007;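 active = blocking of liver enzyme CYP2C9 beyond about 50% at 5 µM, limit read from the data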
CYP2C19 activ – human CYP2C19 activators, primary screen, biochemical, luminescence; recombinant CYP2C19, luciferin-H EGE luminescence; hits give high values; 0 = fully inhibited enzyme, 1 = untreated enzyme; activation factor at 5 µM; 96,000 tested, under 10 active;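 active = activation factor of at least 2 at 5 µM in the primary screen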;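 also: 0 = wells with 2.5 mM tranylcypromine and 1 = vehicle-only wells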
Target sequence (P33261 whole entry, looked up): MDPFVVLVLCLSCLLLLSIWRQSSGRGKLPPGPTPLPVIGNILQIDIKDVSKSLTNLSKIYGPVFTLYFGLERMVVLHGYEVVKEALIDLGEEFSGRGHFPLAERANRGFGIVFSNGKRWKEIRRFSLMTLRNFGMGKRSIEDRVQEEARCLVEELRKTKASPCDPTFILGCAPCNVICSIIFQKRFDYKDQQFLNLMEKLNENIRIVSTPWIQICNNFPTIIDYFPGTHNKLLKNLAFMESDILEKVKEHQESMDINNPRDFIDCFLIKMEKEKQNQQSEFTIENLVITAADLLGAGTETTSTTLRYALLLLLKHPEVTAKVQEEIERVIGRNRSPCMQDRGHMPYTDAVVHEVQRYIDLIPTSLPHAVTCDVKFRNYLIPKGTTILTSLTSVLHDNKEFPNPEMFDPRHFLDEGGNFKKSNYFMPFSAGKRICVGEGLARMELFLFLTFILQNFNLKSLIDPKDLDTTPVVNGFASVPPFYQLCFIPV
CYP2C19 inhib – blockers of cytochrome P450 2C19 activity – biochemical, luminescence, ADME assay, primary screen; actives 21% (n = 96,000); P33261; CYP2C19 Supersomes, luciferin-H EGE luminescence, 30 min; AID 778, 2007; inhibition, % at 5 µM;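 active = CYP2C19 inhibition above a set limit at 5 µM in the primary screen, cut at about 50% in these data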;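 also: plate controls were negative control wells for no effect and 2.5 mM tranylcypromine positive control for full effect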
Starred values were filed as active, the others as inactive; . = no result given. In the library only some 27% were active in any assay of this set; here they are far more common.

SMILES | sEH activator | sEH inh | CYP2C9 act | CYP2C9 inhib | CYP2C19 activ | CYP2C19 inhib
Cc1cc(NC(=O)c2cncc(Br)c2)n(-c2ccccn2)n1 | 5 | -4 | 1.6 | -59 | 1 | 4
Cc1ccc(CNC(=O)CCS(=O)(=O)c2ccc(Br)s2)cc1 | -26 | 25 | 0.9 | 11 | 0.8 | 16
O=c1cc(CSc2nnc(-c3ccco3)o2)c2ccccc2[nH]1 | 7 | -9 | 0.9 | 9 | 0.9 | 8
COc1ccccc1C(=O)Nc1ccccc1N1CCN(S(C)(=O)=O)CC1 | -3 | 6 | 0.3 | 74* | 0.3 | 69*
CCn1c(SCC(=O)Nc2cccc(NC(=O)c3cccs3)c2)nnc1-c1ccncc1 | -2 | 2 | 0.3 | 72* | 0.7 | 31
COc1ccccc1CNc1ccc(N2CCOCC2)c(C(=O)O)c1 | -1 | -1 | 1 | -4 | 1.1 | -9
O=C(Cc1cccs1)Nc1nc2ccccc2s1 | 0 | -2 | 0.5 | 50 | 0.4 | 56*
O=C(COC(=O)CNC(=O)c1ccco1)Nc1ccc(Cl)cn1 | 15 | -13 | 0.5 | 48 | 0.5 | 54*
Cc1nn(-c2ccccc2)c(C)c1C(=O)OCC(=O)Nc1ccc2c(c1)OCO2 | . | . | 0.1 | 89* | 0 | 95*
CNc1nc(C)cc(C)c1S(=O)(=O)c1ccc(Cl)cc1 | 17 | -16 | 1.4 | -42 | 0.3 | 66*
COc1cc2c(cc1OC)C1(Nc3c-2c(C)nn3-c2ccccc2)C(=O)Nc2ccccc21 (centres undefined) | -4 | 1 | 0.3 | 66* | 0.9 | 11
Nc1ccccc1SCc1cn2cccnc2n1 | 6 | -7 | 1.2 | -17 | 1.1 | -11
O=C(NCc1ccco1)c1cnc2ccccn2c1=O | . | . | 0.4 | 55* | 1 | 2
COc1ccc(C(=O)N2CCN(c3cccc(Cl)c3)CC2)c(OC)c1 | -1 | 1 | 0.3 | 69* | 0.1 | 87*
Cc1cc(C)cc(NC(=S)NCC2CCCO2)c1 (centres undefined) | -4 | 4 | 2.1* | -115 | 0.8 | 15
O=C(CN1C(=O)COc2ccccc21)N(CCCN1CCOCC1)CC1CC=CCC1 (centres undefined) | . | . | 1.1 | -10 | 1.1 | -7
Cc1cccc(-n2c(SCCC(=O)O)nnc2-c2cccs2)c1C | . | . | 1.2 | -19 | 0.9 | 6
C=CC(=O)Nc1ccc(Br)cc1 | 2 | -1 | 1 | 0 | 1.1 | -7
c1ccc(-n2ncc3c2ncn2nc(-c4ccco4)nc32)cc1 | -9 | 8 | 0.8 | 18 | 0.9 | 6
Cc1cc(C(=O)OCC(=O)Nc2cc(S(=O)(=O)N3CCOCC3)ccc2Cl)c(C)o1 | 5 | -7 | 0.2 | 80* | 0.5 | 52*
CCOCCCn1c(SCC(=O)NC(C)(C)C)nc2ccccc2c1=O | -13 | 14 | 0.9 | 11 | 0.9 | 8
Cc1cc(C)c(S(=O)(=O)N2CCC(C(N)=O)CC2)cc1C | 1 | 1 | 2.3* | -133 | 0.6 | 38
CCC(C)(C)NC(=O)CN(Cc1ccc2c(c1)OCO2)C(=O)CCC(=O)Nc1ccccn1 | 4 | -4 | . | . | . | .
CCOc1ccccc1NC(=S)/C(=C(\[O-])c1ccc2c(c1)OCCO2)[n+]1ccc(CC)cc1 | -3 | 4 | 0.4 | 62* | 0.4 | 59*
Cc1c(O)ccc(C(=O)CN2C(=O)c3ccccc3C2=O)c1O | 1 | 2 | 0.8 | 23 | 0.2 | 81*
SMILES | sEH activator | sEH inh | CYP2C9 act | CYP2C9 inhib | CYP2C19 activ | CYP2C19 inhib
Cc1ccc(-n2c(SCC(=O)NCC3CCCO3)nnc2-c2ccoc2C)cc1 (centres undefined) | -8 | 7 | 0.8 | 24 | 0.2 | 85*
COc1ccc(-c2nc3ccccc3c(=O)o2)cc1OC | -2 | 4 | 0.9 | 14 | 1.1 | -12
CCCNC(=O)Cn1cnc2sc(C(=O)N3CCN(CCC)CC3)c(C)c2c1=O | . | . | 0.9 | 6 | 1 | 0
CSCC[C@H](NC(=O)c1ccc(Cl)c(S(=O)(=O)N2CCCC2)c1)c1nc2ccccc2[nH]1 | -10 | 11 | 0.3 | 68* | 0.4 | 59*
Cc1ccc(Nc2nnc(SCC(=O)NCc3ccco3)s2)cc1 | . | . | 0.4 | 58* | 0.6 | 44
COc1ccccc1C(=O)Oc1ccc(C(C)C)cc1 | 3 | -6 | 1 | 0 | 0.7 | 32
COc1ccc(S(=O)(=O)N(CC(=O)NCc2ccco2)c2ccccc2)cc1 | -1 | -1 | 0.6 | 42 | 0.4 | 56*
COc1ccccc1CNC(=O)C1CCN(S(=O)(=O)c2cccc3cccnc23)CC1 | -12 | 13 | 2.5* | -154 | 0.4 | 64*
C=CCn1c(Cc2nc3ccc(Cl)cc3[nH]2)n[nH]c1=S | -12 | 15 | 0.7 | 32 | 0 | 98*
Cc1cccc(-n2ncc3c(NCCc4ccc(S(N)(=O)=O)cc4)ncnc32)c1 | . | . | 0 | 96* | 0.1 | 92*
COCCCNC(=O)c1ccc(N2CCCC2)c(NS(=O)(=O)c2ccc(C)cc2)c1 | . | . | 0.7 | 31 | 0.6 | 36
Cn1c(=O)c2c(nc(SC3C(=O)CC(C)(C)CC3=O)n2C)n(C)c1=O | . | . | 1.3 | -32 | 1.2 | -22
O=C1CC(C(=O)Nc2ccccc2)C2(CCCCC2)O1 (centres undefined) | 3 | -2 | 0.7 | 31 | 0.8 | 18
Cc1nn(C)c(C)c1CN(C)C(=O)c1cnn2c1NC(c1ccccc1)CC2C(F)(F)F (centres undefined) | 11 | -12 | 0.3 | 65* | 0.7 | 32
Cc1ccc(NC(=O)CSc2nnc(CSc3nc(C)cc(C)n3)n2Cc2ccco2)c(C)c1 | -2 | 6 | 0.7 | 28 | 0.9 | 8
COc1ccc(OC)c(Nc2cc(-c3ccccc3)nc(N)n2)c1 | -2 | 3 | 0.2 | 79* | 0.2 | 80*
C=CCc1cccc2cc(C(=O)NC3=C(C#N)CCC3)c(=O)oc12 | 12 | -9 | 1.2 | -18 | 0.9 | 13
CNC(=O)c1cc2cccc(OC)c2oc1=O | -2 | 4 | . | . | . | .
CCOC(=O)c1ccc(NC2c3ncccc3C(=O)N2Cc2ccc(F)cc2)cc1 (centres undefined) | -2 | 4 | 0.3 | 70* | 0.6 | 41
O=C(CN1C(=O)C2CC=C(Cl)CC2C1=O)NCc1ccccc1 (centres undefined) | 10 | -10 | 0.9 | 15 | 0.9 | 6
CCCNS(=O)(=O)c1ccc(OC)c(Cl)c1Cl | -6 | 8 | 0.9 | 10 | 0.5 | 53*
COc1ccc(S(=O)(=O)NC(C)(C)C)cc1-c1nnc2c3ccccc3c(C)nn12 | -10 | 9 | 0.5 | 46 | 0.3 | 66*
CCSc1nc2cc(C(=O)OC)ccc2c(=O)n1CC | 13 | -14 | . | . | . | .

Screening data: PubChem BioAssay, several laboratories
